# Measured values as given in PubChem BioAssay AID1794808 (University of Kansas High Throughput Screening Laboratory, 2022).
# Where “and” joins values, the source holds several entries; their conditions need not be identical. Identical values can stand only once. In all, about 210,000 compounds went through this assay and about 520 (0.25%) were called active. What follows is part of a selection rich in actives, with near analogues and random picks from the rest. Values without a mark were called inactive. Cut-off read from the data, not from the text of the source: active = inhibition above about 50%; inactive = the rest.
# Test system: Plasmodium falciparum apicoplast DNA polymerase (apPOL)
# Test: Pf-apPOL inhibitors, biochemical, fluorescence (AID 1794808)
# Settings: Recombinant Pf-apPOL, molecular beacon fluorescence, 1.5 h; at 10 µM; active compounds read high
row,Compound,inhibition
1,O=C(CSc1ccc(C(F)(F)F)cc1[N+](=O)[O-])NCCOc1ccccc1,57.6% (active)
2,Cc1ccc(-c2ccc(C)cc2N)c(N)c1,5.9%
3,CCOC(=O)c1ccc(NS(=O)(=O)c2c[nH]c(=O)[nH]c2=O)cc1,-10.5%
4,CCOc1cc(C2C3=C(CCCC3=O)N(CC)C3=C2C(=O)CCC3)cc(Cl)c1O,65.7% (active)
5,CCN(CC)CCNC(=O)C(=O)NCC1OCCN1S(=O)(=O)c1ccc(F)cc1 (stereo not given),-1.4%
6,O=C(Nc1cccs1)N1CCN(C(=O)C2CCCO2)CC1 (stereo not given),0.6%
7,O=C1CC2(CCN(C(=O)C=Cc3ccccc3)CC2)Oc2ccccc21,-17.9%
8,COc1ccc(CCNC(=O)C2c3ccccc3C(=O)N2Cc2ccc(C)cc2)cc1OC (stereo not given),-9.1%
9,Cc1cc(C)n(-c2ccc(C(=O)NC3CCCC3)cn2)n1,2%
10,O=C(C1CC1)N1CCC(COCc2ccccc2)CC1,-12.6%
11,NC(COc1ccc(Cl)cc1)=NOC(=O)c1ccsc1,-6.2%
12,Cc1cccc(NC(=O)N2CC(c3nc(C)no3)C3(CCOCC3)C2)c1 (stereo not given),-0.4%
13,O=C(NCCCNc1ccc([N+](=O)[O-])cc1Cl)c1ccccc1Br,4.9%
14,CCn1c(-c2cc(NC(=O)c3ccncc3)n[nH]2)cc2ccccc21,-0.8%
15,Cc1ccc(Cl)cc1NC(=O)C(=O)NCc1ccccn1,0.8% and 0%
16,c1ccc(-c2nnc(SCc3nc4ccccc4[nH]3)o2)cc1,-3%
17,Cc1cc(C)c(S(=O)(=O)N2CCC(c3noc(-c4ccc(F)cc4)n3)CC2)c(C)c1,-5.5%
18,CC(=O)Nc1ccc(C(=O)N2CCN(c3cccc(Cl)c3)CC2)cc1,9.7%
19,O=C(Nc1ccc(F)c(Cl)c1)c1noc2c1CCCCC2,-2.8%
20,O=C(CSc1nnc(NC(=O)c2cc(-c3ccco3)on2)s1)NC1CCCC1,60.9% (active)
21,CCCCOc1ccccc1/C=c1\sc2ncnn2c1=O,10.1%
22,CCS(=O)(=O)Oc1ccccc1-c1nc2cc(Cl)ccc2o1,-3.6%
23,CC(C)CC1=NN(C(=O)c2cccc(Cl)c2)C(O)(C(F)(F)F)C1 (stereo not given),2%
24,Cc1ccc(-n2c(O)c(C=Nc3cc(Cl)ccc3O)c(=O)[nH]c2=O)cc1,-0.1%
25,CCn1ccc(C(=O)N2CCCC2c2cccc(F)c2)n1 (stereo not given),-3.5%
26,COc1ccc(C(=O)N2CCN(c3nc(C(C)C)c4c(c3C#N)CC(C)(C)OC4)CC2)cc1,-3.4%
27,CC(=O)Nc1ccc(-c2ccc(NC(C)=O)c(Cl)c2)cc1Cl,6.6%
28,O=C(Nc1cc(F)c2nc(N3CCCC3)ccc2c1)c1cccc(F)c1,0.1%
29,O=C(CCCn1cccc1)Nc1nc(-c2ccco2)cs1,0.6%
30,N/C(=N\OC(=O)CCCc1ccccc1)c1ccc(Cl)cc1,5.3%
